For 59 compounds, survival results are on record in PubChem BioAssay AID463173 (ICCB-Longwood Screening Facility, Harvard Medical School, 2010).

Out of some 52,000 compounds screened, about 4,300 (8.3%) were called active. The sample holds actives, similar compounds and a random draw of the others, so the mix is not that of the screen. Cut-off read from the data, not from the text of the source: active = survival mostly below about 52% (no sharp cut-off); inactive = mostly above about 56%.

This assay has as its system DeltatarO mutant. The assay is described as follows: growth inhibition of S. aureus wild type versus tarO mutant, primary screen, teichoic acid synthesis inhibitors, RN4220, OD600 (AID 463173). The conditions noted are these: OD600, 18 h, stronger effect = lower value, screened at 18.75 µg/mL (by protocol).
In the case of `N#Cc1ccccc1NC(=O)c1cccs1`, the survival was 93% (inactive).

Consider `CC(=O)c1ccc(NC(=O)c2cc3c([nH]c2=O)CC(c2ccccc2)CC3=O)cc1` (centres undefined), for which the survival is 63% (inactive). For `O=c1[nH]c2ccc(NCc3ccc(-c4ccccc4)o3)cc2[nH]1` the value was 86% (inactive). For `O=C(NCCc1ccccc1)c1cnn(-c2ccc(F)cc2)c1-n1cccc1` the value was 58% (inactive); for `CCS(=O)(=O)N1CC(=O)N(c2ccc(Cl)cc2)C(C)(C(=O)NC2CCCCCC2)C1` (centres undefined), 115% (inactive); for `COc1ccc(NC(=O)C2=CC(c3ccc4c(c3)OCO4)=NS(=O)(=O)N2C)cc1OC`, 79% (inactive). For the compound `Cc1ccccc1Cn1c(-c2cccs2)nc2ccccc21`, the survival is 19% (active).

Turning to `O=C1N(Cc2ccccc2)c2ccccc2C1(O)c1c[nH]c2ccccc12` (centres undefined), the survival was 55% (inactive). As for `Cc1ccccc1C(=O)Nc1cccc(OCc2cc(=O)n3cccc(C)c3n2)c1`, the survival is 77% (inactive). On to `CCc1c(C)nc2cc(-c3cc(OC)cc(OC)c3)nn2c1NCCO`, for which the survival was 95% (inactive). For `Cc1ccc(NC(=O)CN2C=NS(=O)(=O)c3ccccc32)cc1` the value was 76% (inactive); for `Cc1ccc(C(=O)Nc2nnc(S(=O)(=O)N3CCN(c4ccc(F)cc4)CC3)s2)cc1`, 56% (inactive); for `CCN1c2ccccc2-c2nc(SCC(=O)NCc3ccccc3)ncc2S1(=O)=O`, 93% (inactive). For `Cc1ccc2onc(CC(=O)N3CCN(c4ccc(Cl)cc4)CC3)c2c1` the value was 30% (active); for `O=C(Nc1ccc(Br)cc1)C1CCCN1S(=O)(=O)c1ccc(F)cc1` (centres undefined), 66% (inactive). Take `CCc1ccc(NS(=O)(=O)c2ccc3[nH]cc(C(=O)NCCc4ccccc4)c(=O)c3c2)cc1`: the survival was 87% (inactive). As for `CC(CNC(=O)c1ccc(CSc2nc3ccncc3n2Cc2ccccc2)cc1)c1ccccc1` (centres undefined), the figure is 78% (inactive); as for `Cc1ccc(-c2nc3ccccc3[nH]2)cc1NC(=O)C(C)C`, 70% (inactive); as for `Cc1ccc(-c2nnc3c4ccccc4c(-c4ccccc4)nn23)cc1`, 134% (inactive).

Regarding `CCc1ccc(Nc2cc(C)nc3nc(Cc4ccc(Cl)cc4)nn23)cc1`, the survival was 101% (inactive). Consider `Cc1ccc(OCc2nc(-c3ccc(C(=O)NCCc4ccc(Cl)cc4)cc3)oc2C)cc1`, for which the survival was 84% (inactive).

Turning to `CCCCOc1ccc(C(C)NC(=O)c2cccc(Nc3nc4ccccc4n4nnnc34)c2)cc1` (centres undefined), the survival was 67% (inactive). For `Cc1nc2ccccn2c(=O)c1NC(=O)c1ccc(C(F)(F)F)cc1` the value was 0% (active). As for `COc1ccc(CCN2C(=O)c3[nH]nc(-c4ccccc4O)c3C2c2ccc(OC)c(OC)c2)cc1` (centres undefined), the survival was 45% (active). As for `CC(C)c1ccc(C2N3CC4(C)CN2CC(c2ccccc2)(C3)C4=O)cc1` (centres undefined), the figure is 80% (inactive). As for `Cc1ccc(NS(=O)(=O)c2cn(C)c(C)n2)c(Br)c1`, the survival was 69% (inactive). On to `COc1ccc(CNC(=O)C(=O)NCC(c2ccco2)S(=O)(=O)c2ccc(C)cc2)cc1` (centres undefined), for which the survival is 124% (inactive).

`Cc1ccc[n+](CC(=O)c2cccs2)c1`: the survival was 106% (inactive). For `CCCCOc1ccc(CN2C(=O)C(=O)c3cc(C)ccc32)cc1OC` the value was 122% (inactive); for `COc1ccc(C(CN)c2c[nH]c3ccccc23)cc1` (centres undefined), 107% (inactive). Consider `Cc1ccc2c(c1)nnn2C1CCN(CC(=O)N(c2ccccc2)c2ccccc2)CC1`, for which the survival is 98% (inactive). As for `CCOC(=O)c1c(NC(=O)CCCOc2ccc(C(C)(C)C)cc2)sc2c1CCC2`, the figure is 9% (active); as for `COC(=O)c1c(NC(=O)COc2cc(C)c(Cl)c(C)c2)sc2c1CCCC2`, 147% (inactive).

As to `COc1ccc(Cn2c(SCC(=O)N3CCN(c4ccc(F)cc4)CC3)nc3ccccc32)cc1`, the survival is 47% (active). Take `O=c1n(Cc2ccc(F)cc2)c2ccccc2c2nc(-c3ccccc3)nn12`: the survival is 86% (inactive).

As to `Cc1cc(Oc2nc3ccccn3c(=O)c2/C=C(\C#N)c2nc3ccccc3s2)ccc1Cl`, the survival was 63% (inactive).

Take `Cc1ccc(C)c(Nc2nc3nonc3nc2Nc2cccc(C)c2C)c1`: the survival is 2% (active).

Regarding `CCOC(=O)N1CCN(C(=O)c2ccc3c(c2)N(Cc2cccc(Cl)c2)C(=O)c2ccccc2S3=O)CC1` (centres undefined), the survival was 102% (inactive).

Take `CC(C)c1ccc(N2C(=O)CS(=O)(=O)C23C(=O)N(Cc2cccc(F)c2)c2ccccc23)cc1` (centres undefined): the survival is 69% (inactive).

Take `O=C1C2=C(Nc3ccccc3SC2c2ccc(C(F)(F)F)cc2)c2ccccc21` (centres undefined): the survival is 16% (active). `Cc1ccc(NC(=O)Cn2c(=O)n(CC(=O)NCCc3ccccc3)c(=O)c3ccccc32)cc1C`: the survival was 67% (inactive). As for `COc1ccccc1NC(=O)c1cc2c([nH]c1=O)CC(C)(C)CC2=O`, the figure is 90% (inactive). Consider `CC(C(=O)Nc1ccc(OC(F)(F)F)cc1)N1Cc2ccccc2C1=O` (centres undefined), for which the survival is 20% (active).

As for `COc1nnc(-c2ccc(N3CCCCC3)c(NC(=O)c3ccc(C)cc3)c2)c2ccccc12`, the survival was 26% (active). As to `CCOC(=O)c1ccc(NC(=O)C2CCCN(c3ccc(Sc4ccc(C)cc4)nn3)C2)cc1` (centres undefined), the survival is 43% (inactive). Take `Cc1cc(NC(=O)c2cc(-c3ccc(Cl)cc3)on2)nn1Cc1ccc(Cl)cc1`: the survival was 140% (inactive). For the compound `CCOc1ccccc1NC(=O)c1nnn(CC(=O)Nc2ccc(OC)c(OC)c2)c1N`, the survival is 91% (inactive).

Turning to `CCSc1nn(CC(=O)Nc2ccc(C(=O)OC)cc2)c(N)c1S(=O)(=O)c1ccc(C)cc1`, the survival was 37% (active). As for `CC(=O)Nc1c(C)nn(-c2ccccc2)c1N1CCC(C(=O)NCc2ccc(F)cc2)CC1`, the figure is -1% (active); as for `CN1CCN(C(c2ccccc2)c2sc3nc(-c4ccco4)nn3c2O)CC1` (centres undefined), 75% (inactive). As for `O=S(=O)(NCC(c1ccco1)S(=O)(=O)c1cccs1)c1ccc(F)c(C(F)(F)F)c1` (centres undefined), the figure is 37% (active); as for `Cc1ccccc1Nc1c(-c2c(F)cccc2Cl)nc2ccc(Br)cn12`, 69% (inactive); as for `CCOc1nc(Nc2ccccc2)nc(OCC)n1`, 115% (inactive). As for `COc1ccc(C2C(=O)N(C3CCC(C)CC3)CC(=O)N2C2CCCCC2)cc1OC` (centres undefined), the figure is 76% (inactive). For `Cc1cccc(N(CC(=O)NCCSCc2ccccc2)S(=O)(=O)c2ccccc2)c1C`, the survival was 57% (inactive).

In the case of `CCN(C(=O)c1nn(-c2ccc(OC)c(Cl)c2)c(=O)c2c1c1ccccc1n2C)c1cccc(C(F)(F)F)c1`, the survival is 75% (inactive). As for `CCN(CC)S(=O)(=O)c1ccc2oc(C(=O)N(C)Cc3ccccc3)c(C)c2c1`, the figure is 40% (active); as for `CCOc1ccccc1NC(=O)CN(c1cc(C)cc(C)c1)S(=O)(=O)c1c(C)nn(C)c1C`, 89% (inactive).

In the case of `CCOc1ccc(NC(=O)c2c(NC(=O)Cc3ccccc3)sc3c2CCCCC3)cc1`, the survival was 48% (inactive).
